HT1080NT lethal = kills 2HG-producing HT-1080-NT fibrosarcoma cells. HT-1080-NT fibrosarcoma viability, CellTiter-Glo ATP luminescence, 48 h. Potency, µM (top dose mostly 46.1 µM), inactives show top-dose activity, negative = less viability, usual class: cytotoxic. 360,000 compounds, 1.6% hits. AID 686970;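 also: NT is the 2HG producing partner of a matched IDH1 knockdown line; potency is read from the fitted curve at half-maximal effect; 0% = DMSO-treated cells and -100% = media-only wells without cells; nearly all actives have a fitted effect of over 55% in size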
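Luminescent CellTiter-Glo readout after 48 hours of compound exposure at 37 degrees C defined viability of HT-1080-NT cells. Activity was normalized to DMSO wells and cell-free media wells; concentration-response curves were fitted and assigned curve classes.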
DT40 TDP1 no CPT = qHTS for Inhibitors of human tyrosyl-DNA phosphodiesterase 1 (TDP1): qHTS in cells in absence of CPT. DT40 Tdp1-/- hTDP1 cells, no CPT, ATP luminescence, 48 h. Potency, µM (top dose mostly 46.2 µM), for inactives: at the top dose activity change, negative = growth inhibition, hits mostly inhibitors. 420,000 compounds, 15% hits; also: potency is read from the fitted curve at half-maximal effect; nearly all actives have a fitted effect of over 55% in size
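Growth of hTDP1-complemented DT40 Tdp1-knockout cells is measured by ATP luminescence after at least 48 hr compound exposure at 37 °C, with DMSO substituting for the 20 nM CPT used in the parallel screen.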
HT1080 IDH1KD tx = HT-1080 IDH1 knockdown cell toxicity (counter line) | HT-1080 IDH1 knockdown viability, ATP luminescence, 48 h | Potency, µM (doses to about 46.1 µM), inactives show at the highest dose activity, negative = toxicity, usual class: cytotoxic | 360,000 compounds, 2% hits | AID 686971;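 also: potency is read from the fitted curve at half-maximal effect; 0% = DMSO wells and -100% = cell-free medium wells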
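Knockdown cells (IDH1KD HT-1080) received compounds 2 h after plating at 750 cells/well and were kept 48 h at 37 °C in 5% FBS RPMI. A CellTiter-Glo luminescence read gave % activity for curve fitting.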
IL-1B inflam inh = inhibitors of inflammasome signaling (IL-1 beta secretion); THP-1 LPS/ATP IL-1B secretion, AlphaLISA, 16 h; stronger effect = lower value; activity change, % at 57.5 µM; 360,000 compounds, 4.7% hits; AID 743279; in the data active = activity change below about -50%; inconclusive = mostly about -30% to -49%
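Secreted IL-1B measured by AlphaLISA bead assay after 16 h compound exposure of THP-1 cells; compounds (final up to 57.5 uM) added 1 h before LPS (250 ng/mL) and ATP (1.25 mM) stimulation; lower signal means less secretion.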
TDP1 cell CPT = growth inhibition of DT40 Tdp1-/-;hTDP1 cells with camptothecin (screen for TDP1 inhibitors); chicken DT40 Tdp1-/-;hTDP1 cells + 20 nM CPT, ATP luminescence, 48 h; Potency, µM (doses to about 46.2 µM), for inactives: at the top dose activity change, negative = growth inhibition, usual class: inhibitors; 420,000 compounds, 12% hits; AID 686979; also: potency is read from the fitted curve at half-maximal effect; nearly all actives have a fitted effect of over 55% in size
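Chicken DT40 Tdp1-/- cells stably complemented with human TDP1 were seeded at 400 cells/well in medium containing 20 nM camptothecin, exposed to pin-transferred compounds, and grown at 37 °C for at least 48 hr. Viability was read as ATP luminescence.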
The depositor's hits bear a star; i = inactive; ? = inconclusive; . = not tested or not shown. Only some compounds are listed: those with a hit (about 19% of all), similar ones and a draw of the others. Unless noted, calls follow the shape of the dose curve; as a rule, active = well fitted curve in the direction sought with a large enough effect; inconclusive = small, poorly fitted or top-dose-only effect, or another doubt; inactive = no such curve, though single readings can be large; an effect the other way counts as inactive or inconclusive. Unless noted, % is scaled to controls: 0 for no effect and ±100 for the full control effect.

SMILES	HT1080NT lethal	DT40 TDP1 no CPT	HT1080 IDH1KD tx	IL-1B inflam inh	TDP1 cell CPT
Cc1nnc2sc(-c3ccc(NC(=O)c4ccc(-c5ccc(Cl)cc5Cl)o4)cc3)nn12	0%	?	-5%	21	16µM*
C=CCOc1ccc2nc(NC(=O)OC)[nH]c2c1	?	0.82µM*	1.8µM*	41	0.65µM*
O=C(CN(C1CCCCC1)S(=O)(=O)c1ccccc1)N1CCCC1	8%	-7%	11%	3	-30%
C=CCn1c(=O)c2ccccc2n2c(SCC(=O)Nc3cc(C)on3)nnc12	-9%	?	-1%	-26	?
CN(Cc1ccccc1)C(=O)C1CCN(S(=O)(=O)c2ccc(-n3cnnn3)cc2)CC1	-3%	-10%	0%	-23	5%
CCC(C)NC(=O)CSc1nc2cc3c(cc2c(=O)n1CCCC(=O)NCCc1ccc(OC)c(OC)c1)OCO3 (stereo unspecified)	.	8%	.	.	4%
Cn1c(O)c(N=Nc2ccccc2[N+](=O)[O-])c2ccccc21	19%	-2%	3%	17	5%
C[C@@H]1C(=O)N(c2ccccc2)[C@@H]1c1ccncc1	-4%	-16%	3%	5	1%
CCc1ccc(NS(=O)(=O)c2c(C)nc3sc(CC)nn3c2=O)cc1	9%	13µM*	1%	19	?
NC(=O)C12CCCC(Br)(CCC1)C2	0%	-5%	14%	-63*	17%
O=C(NCCCCNC(=O)c1cccs1)c1cccs1	3%	-14%	19%	-1	4%
Cn1nc(C(C)(C)C)cc1C(=O)N1CCCCC1c1cc(C(=O)Nc2ccccc2Cl)no1 (stereo unspecified)	?	21µM*	?	-5	21µM*
C=CCc1cc(Cl)ccc1OCCCNCCO	?	16µM*	?	-11	?
Cc1ccc(N(CC(=O)N2CCN(c3cccc(C)c3C)CC2)S(=O)(=O)c2c(C)nn(C)c2C)cc1	.	9.2µM*	.	.	8.2µM*
CCOc1ccc(NC(=O)CN(C)C(=O)c2ccccc2OCCOc2ccccc2)cc1OCC	-6%	8.2µM*	-9%	-8	?
O=C(COc1ccc2ccc(=O)oc2c1)Nc1ccc(N2CCOCC2)cc1	-11%	?	1%	-3	-16%
Cn1c(O)c(N=NC(=S)Nc2ccccc2F)c2cc(S(=O)(=O)N3CCOCC3)ccc21	3%	5.8µM*	?	25	5.2µM*
Cc1ccc(Cl)cc1NC(C#N)c1ccccc1 (stereo unspecified)	-8%	?	-11%	-3	1%
O=C(NCCCc1ccccc1)c1cccc(Br)c1	14%	-25%	14%	?	-12%
O=C(NC(=S)Nc1ccc(Cc2ccncc2)cc1)c1ccccc1F	-22%	?	-18%	-74*	?
COc1cccc(CNC(=O)c2nnn(CC(=O)Nc3ccc(Br)cc3)c2N)c1	-20%	5.2µM*	?	5	10µM*
CCCCCCN1C[C@H](n2cc(-c3ccc(F)cc3)nn2)[C@@H](O)C[C@@H]1c1ccc(Cl)cc1	?	16µM*	?	-104*	?
CCOC(=O)c1c(NC(=O)c2cc3n(n2)C(C(F)(F)F)CC(c2cccs2)N3)sc(C)c1C (stereo unspecified)	2%	6.5µM*	8%	8	5.2µM*
Cc1cc(C)cc(-n2c3ccc(NC(=O)Cc4cccc5ccccc45)cc3c(=O)n2C)c1	?	3.3µM*	2.1µM*	0	5.8µM*
O=C(COc1ccc(Cl)cc1)Nc1ncc([N+](=O)[O-])s1	?	23µM*	?	-22	26µM*
SMILES	HT1080NT lethal	DT40 TDP1 no CPT	HT1080 IDH1KD tx	IL-1B inflam inh	TDP1 cell CPT
CCOC(=O)c1c(SCCN2CCCCC2)n(-c2ccccc2)c(=S)n(-c2ccccc2)c1=O	1%	4.1µM*	-2%	0	2.9µM*
COc1ccc(Cc2c(-c3cccc(Br)c3)nc3ccc(Br)cn23)c(C)c1	-11%	?	0%	11	?
O=C1c2cccc3cc([N+](=O)[O-])cc(c23)C(=O)N1/N=C/c1ccc(O)cc1O	?	16µM*	-28%	-96*	?
CC(=O)N1CCN(C(=S)NCCc2ccccc2)CC1	15%	-21%	4%	6	-14%
Cc1nn(C)c(=O)c(N)c1-c1cc(-c2ccc(Cl)c(Cl)c2)n[nH]1	-18%	6.5µM*	-7%	103	13µM*
O=C(N/N=C/C(Cl)=C/c1ccc([N+](=O)[O-])cc1)C(=O)Nc1ccccc1C(=O)O	26%	8.2µM*	0%	1	5.2µM*
O=C(N/N=C/c1c(O)ccc2ccccc12)c1ccc(CO)nc1	-16%	4.6µM*	?	114	4.6µM*
Cc1ccc(C(C(=O)NCC2CCCO2)N(C(=O)c2snc(C(N)=O)c2N)c2ccc(F)cc2)o1 (stereo unspecified)	5%	?	1%	-2	-17%
Cc1ccc(S(=O)(=O)/C(=C/Cl)NC(=O)c2ccccc2)cc1	?	15µM*	21µM*	-73*	18µM*
O=C(CNc1ccc(Cl)cc1)NNC(=S)NCc1ccccc1	-5%	?	-14%	?	?
CCc1ccc(-c2[nH]c3c(c2-c2sc(C)c(C(=O)OC)c2O)c(=O)n(C)c(=O)n3C)cc1	.	2%	.	.	7%
COC(=O)c1ccc(COc2ccc(/C=N/NC(N)=S)cc2)o1	-2%	?	-1%	-5	?
CC[C@]12c3[nH]c4ccccc4c3CCN1C(=O)C(CC(=O)NCc1cccc(C(F)(F)F)c1)C[C@@H]2C(=O)N1CCN(C(=O)C2CC2)CC1 (stereo partly specified)	-3%	23µM*	-3%	-22	?
COc1ccc(NC(=O)/C(C#N)=C/c2ccc(OCc3cc(=O)n4nc(C)sc4n3)cc2)cc1	.	-5%	.	.	-1%
O=C1C=C(OCCF)CC(c2cccc([N+](=O)[O-])c2)O1 (stereo unspecified)	1%	23%	-3%	6	32%
